The full data set covers some 7,900 targets. This sample favours those with a hit. About 0.6% of all pairs of compound and target were hits.
Key:
Assay in all cases: log2 fold change, soluble protein after heating vs DMSO (PISA); higher = thermal stabilisation; K562 cells, 10 uM, 30 min; active = over 0.2 and 3.5 SD of the protein, either way, in both replicates (recomputed)
[1] = compound: Cc1ccc(NC(=O)c2ccc(CN3CC[C@H](N(C)C)C3)c(C(F)(F)F)c2)cc1Nc1nccc(-c2cncnc2)n1 [bafetinib]
Summary of the method: (§1)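 Values are thermal stability changes relative to control samples and are taken from duplicates. They are stated as log2 fold changes. Before quantification by TMTpro 16plex LC-MS/MS with equalised channel sums, K562 cells at 2×10^6 cells/mL were treated with 10 μM compound for 30 min, heated in aliquots for 3 min across 48°C-58°C, pooled, extracted in PBS with 0.5% NP-40 at 4°C, and centrifuged at 21,000xg for 90 min to give the soluble supernatant.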

[2] = compound: Cc1cccc(CC(=O)N2CCc3c2ccc(-c2cn(C)c4ncnc(N)c24)c3F)n1
Summary of the method: as §1

[3] = compound: Cc1cn(-c2cc(NC(=O)c3ccc(C)c(Nc4nccc(-c5cccnc5)n4)c3)cc(C(F)(F)F)c2)cn1 [nilotinib]
Summary of the method: as §1

[4] = compound: Cc1nc(Nc2n[nH]c3c2CN(C(=O)N[C@H](CN(C)C)c2ccccc2)C3(C)C)c2sccc2n1
Summary of the method: as §1

[5] = compound: Cc1nc(Nc2ncc(C(=O)Nc3c(C)cccc3Cl)s2)cc(N2CCN(CCO)CC2)n1 [dasatinib]
Summary of the method: as §1

[6] = compound: Cc1ncc(-c2ccnc(Nc3ccc(S(C)(=O)=O)cc3)n2)n1C(C)C
Summary of the method: as §1

[7] = compound: Cn1cc(-c2ccc3c(c2)CCN3C(=O)Cc2cccc(C(F)(F)F)c2)c2c(N)ncnc21
Summary of the method: as §1

[8] = compound: Cn1cc(-c2ccc3nnc(C(F)(F)c4ccc5ncccc5c4)n3n2)cn1
Summary of the method: as §1

[9] = compound: Cn1cncc1[C@@](N)(c1ccc(Cl)cc1)c1ccc2c(c1)c(-c1cccc(Cl)c1)cc(=O)n2C [tipifarnib]
Summary of the method: as §1

[10] = compound: FC(F)(F)c1ccc(/C=C/c2nc(COc3ccc(CCCCn4ccnn4)cc3)co2)cc1 [mubritinib]
Summary of the method: as §1

Measured: log2 fold change

MRPS31 (UniProt Q92665)
inactive: [1] 0.066 | [2] 0.042 | [3] -0.041 | [4] 0.093 | [5] -0.012 | [6] 0.065 | [7] 0.078 | [8] 0.027 | [9] -0.002 | [10] 0.138

NIPSNAP2 (UniProt O75323)
inactive: [1] 0.02 | [2] -0.012 | [3] 0.082 | [4] -0.003 | [5] 0.05 | [6] -0.033 | [7] 0.185 | [8] 0.025 | [9] -0.058 | [10] 0.041

MYH10 isoform 3 (UniProt P35580)
inactive: [1] -0.046 | [2] 0.033 | [3] -0.049 | [4] -0.001 | [5] -0.057 | [6] 0.004 | [7] 0.056 | [8] 0.011 | [9] -0.083 | [10] 0.059

MTMR14 (UniProt Q8NCE2)
inactive: [1] -0.051 | [2] -0.089 | [3] -0.023 | [4] -0.04 | [5] -0.063 | [6] 0.016 | [7] -0.006 | [8] -0.084 | [9] -0.035 | [10] 0.058

NUP205 (UniProt Q92621)
inactive: [1] -0.052 | [2] 0 | [3] -0.042 | [4] -0.025 | [5] -0.133 | [6] -0.004 | [7] -0.005 | [8] -0.052 | [9] -0.072 | [10] 0.017

MXRA7 (UniProt P84157)
inactive: [1] -0.074 | [2] -0.075 | [3] -0.02 | [4] -0.057 | [5] 0.042 | [6] 0.057 | [7] 0.03 | [8] -0.042 | [9] 0.018 | [10] 0.002

NMT2 (UniProt O60551)
inactive: [1] 0.021 | [2] 0.047 | [3] 0.018 | [4] 0.083 | [5] -0.088 | [6] -0.031 | [7] -0.003 | [8] 0.03 | [9] -0.015 | [10] 0.041

OSTC (UniProt Q9NRP0)
UniProt Q9NRP0, sequence (Q9NRP0 whole entry, looked up): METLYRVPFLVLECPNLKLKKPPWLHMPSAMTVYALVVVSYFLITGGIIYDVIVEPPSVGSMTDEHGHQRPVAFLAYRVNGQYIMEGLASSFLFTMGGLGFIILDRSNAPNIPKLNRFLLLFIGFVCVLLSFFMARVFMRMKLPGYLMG
inactive: [1] -0.137 | [2] 0.027 | [3] -0.047 | [4] -0.013 | [5] -0.059 | [6] -0.029 | [7] 0.057 | [8] 0.069 | [9] -0.013 | [10] 0.044

NCAPH (UniProt Q15003)
UniProt Q15003, sequence (Q15003 whole entry, looked up): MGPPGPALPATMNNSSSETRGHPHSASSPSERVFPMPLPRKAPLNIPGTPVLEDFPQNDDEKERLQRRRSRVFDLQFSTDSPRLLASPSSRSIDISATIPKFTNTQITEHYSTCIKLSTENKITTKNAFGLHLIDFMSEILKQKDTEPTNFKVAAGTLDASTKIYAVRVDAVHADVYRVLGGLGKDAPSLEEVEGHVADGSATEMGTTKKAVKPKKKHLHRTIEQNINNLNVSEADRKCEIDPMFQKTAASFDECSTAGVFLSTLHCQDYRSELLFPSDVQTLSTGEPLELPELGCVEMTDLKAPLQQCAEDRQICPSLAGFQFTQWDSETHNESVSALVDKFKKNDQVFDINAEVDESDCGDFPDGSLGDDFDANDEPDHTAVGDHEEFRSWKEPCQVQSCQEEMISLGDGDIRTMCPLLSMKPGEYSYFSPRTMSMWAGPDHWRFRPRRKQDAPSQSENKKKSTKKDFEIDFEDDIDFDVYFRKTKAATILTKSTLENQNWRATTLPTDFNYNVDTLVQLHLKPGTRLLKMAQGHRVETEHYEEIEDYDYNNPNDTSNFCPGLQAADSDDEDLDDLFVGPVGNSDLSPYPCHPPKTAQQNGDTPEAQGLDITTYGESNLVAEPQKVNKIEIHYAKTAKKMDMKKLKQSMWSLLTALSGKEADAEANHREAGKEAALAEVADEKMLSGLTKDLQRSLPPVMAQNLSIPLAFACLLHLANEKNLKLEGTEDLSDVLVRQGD
inactive: [1] 0.015 | [2] 0.022 | [3] -0.055 | [4] -0.049 | [5] -0.121 | [6] 0.041 | [7] -0.057 | [8] 0.019 | [9] -0.102 | [10] 0.019

MT-ATP6 (UniProt P00846)
UniProt P00846, sequence (P00846 whole entry, looked up): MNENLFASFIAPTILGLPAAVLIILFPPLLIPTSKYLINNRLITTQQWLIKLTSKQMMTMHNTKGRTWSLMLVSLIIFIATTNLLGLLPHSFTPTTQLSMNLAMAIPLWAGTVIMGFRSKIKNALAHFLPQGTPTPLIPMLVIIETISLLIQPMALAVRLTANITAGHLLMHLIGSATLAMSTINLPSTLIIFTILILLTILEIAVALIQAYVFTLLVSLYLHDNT
inactive: [1] 0.162 | [2] 0.086 | [3] 0.006 | [4] 0.005 | [5] -0.101 | [6] -0.043 | [7] -0.024 | [8] 0.11 | [9] 0.231 | [10] 0.028

MRPS6 (UniProt P82932)
inactive: [1] 0.062 | [2] 0.159 | [3] -0.146 | [4] 0.062 | [5] -0.02 | [6] -0.009 | [7] 0.007 | [8] 0.148 | [9] -0.106 | [10] 0.112

PAAF1 (UniProt Q9BRP4)
inactive: [1] -0.011 | [2] -0.01 | [3] -0.084 | [4] 0.058 | [5] -0.051 | [6] -0.026 | [7] 0.018 | [8] 0.016 | [9] -0.03 | [10] 0.017

NMRAL1 (UniProt Q9HBL8)
inactive: [2] -0.026 | [4] 0.024 | [5] -0.071 | [6] -0.018 | [7] 0.031 | [9] -0.035 | [10] -0.145
active: [1] 0.806 | [3] 1.29 | [8] 0.962

NUP98 (UniProt P52948)
UniProt P52948, sequence (P52948 whole entry, looked up): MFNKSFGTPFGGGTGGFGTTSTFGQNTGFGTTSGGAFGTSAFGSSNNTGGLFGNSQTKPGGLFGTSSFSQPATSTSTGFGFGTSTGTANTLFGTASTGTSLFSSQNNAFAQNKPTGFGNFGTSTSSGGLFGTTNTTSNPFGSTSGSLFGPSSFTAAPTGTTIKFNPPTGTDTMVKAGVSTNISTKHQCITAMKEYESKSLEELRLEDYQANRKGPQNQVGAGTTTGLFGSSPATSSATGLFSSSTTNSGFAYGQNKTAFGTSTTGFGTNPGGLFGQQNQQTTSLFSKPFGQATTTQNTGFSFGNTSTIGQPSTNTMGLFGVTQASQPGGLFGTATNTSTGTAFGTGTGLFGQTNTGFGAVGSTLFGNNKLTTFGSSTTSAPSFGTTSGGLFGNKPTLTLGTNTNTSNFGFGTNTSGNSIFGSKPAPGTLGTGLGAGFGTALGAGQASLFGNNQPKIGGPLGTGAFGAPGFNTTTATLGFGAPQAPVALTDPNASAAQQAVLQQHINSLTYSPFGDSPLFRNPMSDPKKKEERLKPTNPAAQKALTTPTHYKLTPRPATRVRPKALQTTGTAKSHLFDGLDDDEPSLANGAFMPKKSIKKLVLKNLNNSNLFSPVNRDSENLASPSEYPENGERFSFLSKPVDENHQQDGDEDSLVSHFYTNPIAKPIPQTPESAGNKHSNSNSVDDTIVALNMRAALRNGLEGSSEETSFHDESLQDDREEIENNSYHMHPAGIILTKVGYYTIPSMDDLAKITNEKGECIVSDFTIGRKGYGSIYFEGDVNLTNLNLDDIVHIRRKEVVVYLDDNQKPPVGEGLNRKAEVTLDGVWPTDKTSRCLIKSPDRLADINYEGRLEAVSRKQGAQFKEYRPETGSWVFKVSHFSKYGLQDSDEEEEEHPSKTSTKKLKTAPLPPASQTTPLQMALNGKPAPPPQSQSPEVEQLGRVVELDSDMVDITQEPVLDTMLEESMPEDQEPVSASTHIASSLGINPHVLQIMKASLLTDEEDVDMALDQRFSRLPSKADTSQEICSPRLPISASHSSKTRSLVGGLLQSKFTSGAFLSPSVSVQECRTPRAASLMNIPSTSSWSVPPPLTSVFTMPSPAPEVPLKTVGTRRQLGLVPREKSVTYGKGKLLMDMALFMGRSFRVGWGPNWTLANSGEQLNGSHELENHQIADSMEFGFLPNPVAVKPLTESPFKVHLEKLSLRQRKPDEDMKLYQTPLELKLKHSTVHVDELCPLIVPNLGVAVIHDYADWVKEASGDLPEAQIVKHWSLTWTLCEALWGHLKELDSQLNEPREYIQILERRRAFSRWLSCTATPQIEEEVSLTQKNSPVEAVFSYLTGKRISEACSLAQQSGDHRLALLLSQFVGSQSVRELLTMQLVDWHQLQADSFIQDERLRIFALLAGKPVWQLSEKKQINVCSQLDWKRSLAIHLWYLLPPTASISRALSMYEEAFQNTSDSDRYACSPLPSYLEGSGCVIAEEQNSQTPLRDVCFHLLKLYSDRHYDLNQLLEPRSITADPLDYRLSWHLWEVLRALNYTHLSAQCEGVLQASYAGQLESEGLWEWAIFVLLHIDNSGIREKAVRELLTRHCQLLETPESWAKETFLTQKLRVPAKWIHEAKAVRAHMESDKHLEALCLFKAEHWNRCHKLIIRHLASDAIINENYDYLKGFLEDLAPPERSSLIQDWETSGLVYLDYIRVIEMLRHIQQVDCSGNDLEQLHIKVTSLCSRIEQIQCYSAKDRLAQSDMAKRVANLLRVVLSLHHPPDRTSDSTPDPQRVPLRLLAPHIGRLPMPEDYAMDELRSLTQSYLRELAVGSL
inactive: [1] -0.008 | [2] 0.018 | [3] -0.034 | [4] -0.062 | [5] -0.077 | [6] -0.044 | [7] -0.026 | [8] -0.075 | [9] 0.005 | [10] 0

MRPS15 (UniProt P82914)
inactive: [1] 0.126 | [2] 0.159 | [3] -0.33 | [4] 0.056 | [5] -0.046 | [6] 0.07 | [7] 0.05 | [8] 0.032 | [9] -0.105 | [10] 0.172

NFYB (UniProt P25208)
UniProt P25208, sequence (P25208 whole entry, looked up): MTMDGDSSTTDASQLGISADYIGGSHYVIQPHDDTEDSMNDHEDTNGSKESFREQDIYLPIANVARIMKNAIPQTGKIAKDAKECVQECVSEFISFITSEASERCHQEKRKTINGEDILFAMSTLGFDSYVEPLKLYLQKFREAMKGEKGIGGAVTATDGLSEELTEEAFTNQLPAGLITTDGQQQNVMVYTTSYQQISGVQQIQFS
inactive: [1] -0.086 | [2] -0.006 | [3] 0.074 | [4] -0.067 | [5] 0.124 | [6] 0.034 | [7] -0.012 | [8] -0.06 | [9] -0.019 | [10] 0.127

NUCKS1 (UniProt Q9H1E3)
inactive: [1] -0.114 | [2] -0.128 | [3] -0.028 | [4] -0.13 | [5] 0.037 | [6] 0.169 | [7] 0.005 | [8] 0.055 | [9] 0.059 | [10] 0.034

NSMCE2 (UniProt Q96MF7)
UniProt Q96MF7, sequence (Q96MF7 whole entry, looked up): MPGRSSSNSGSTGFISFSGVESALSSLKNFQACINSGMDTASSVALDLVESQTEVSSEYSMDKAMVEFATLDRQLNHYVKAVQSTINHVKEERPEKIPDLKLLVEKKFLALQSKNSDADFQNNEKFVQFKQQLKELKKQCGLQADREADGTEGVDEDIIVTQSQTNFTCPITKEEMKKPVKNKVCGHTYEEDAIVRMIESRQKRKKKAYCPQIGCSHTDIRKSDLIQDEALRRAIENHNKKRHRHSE
inactive: [1] -0.059 | [3] 0.014 | [4] -0.202 | [5] 0.025 | [6] 0.016 | [7] 0.016 | [8] -0.104 | [9] 0.008 | [10] 0.009
active: [2] 0.282

NPM3 (UniProt O75607)
inactive: [1] 0.017 | [2] -0.027 | [3] -0.045 | [4] 0.062 | [5] 0.101 | [6] -0.121 | [7] 0.043 | [8] -0.028 | [9] 0.071 | [10] -0.035

NOP2 isoform 4 (UniProt P46087)
inactive: [1] 0.274 | [2] -0.065 | [3] 0.111 | [4] 0.066 | [5] 0.344 | [6] 0.096 | [7] -0.568 | [8] -0.319 | [9] 0.214 | [10] -0.304

OXR1 (UniProt Q8N573)
UniProt Q8N573, sequence (Q8N573 whole entry, looked up): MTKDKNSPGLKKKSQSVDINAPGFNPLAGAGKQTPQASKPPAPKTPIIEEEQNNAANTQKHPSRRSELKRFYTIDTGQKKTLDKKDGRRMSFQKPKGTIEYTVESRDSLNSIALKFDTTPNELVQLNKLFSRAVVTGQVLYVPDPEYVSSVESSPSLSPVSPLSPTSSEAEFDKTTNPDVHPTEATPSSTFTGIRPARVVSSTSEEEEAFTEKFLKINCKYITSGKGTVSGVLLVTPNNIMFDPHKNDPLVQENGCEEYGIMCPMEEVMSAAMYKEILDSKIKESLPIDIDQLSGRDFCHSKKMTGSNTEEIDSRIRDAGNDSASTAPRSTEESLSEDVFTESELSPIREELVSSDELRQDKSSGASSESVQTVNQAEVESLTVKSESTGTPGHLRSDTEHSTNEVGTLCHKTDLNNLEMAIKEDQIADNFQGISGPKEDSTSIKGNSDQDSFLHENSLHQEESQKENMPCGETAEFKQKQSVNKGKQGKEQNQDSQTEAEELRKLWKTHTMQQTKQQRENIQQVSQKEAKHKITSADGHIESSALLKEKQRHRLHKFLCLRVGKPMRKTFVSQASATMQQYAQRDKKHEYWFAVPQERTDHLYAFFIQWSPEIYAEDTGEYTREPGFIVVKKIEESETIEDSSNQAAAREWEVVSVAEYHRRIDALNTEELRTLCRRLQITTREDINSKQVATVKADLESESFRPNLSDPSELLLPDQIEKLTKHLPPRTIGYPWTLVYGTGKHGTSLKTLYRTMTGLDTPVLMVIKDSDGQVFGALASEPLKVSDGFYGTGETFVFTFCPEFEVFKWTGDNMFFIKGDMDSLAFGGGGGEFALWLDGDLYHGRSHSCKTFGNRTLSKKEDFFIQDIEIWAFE
inactive: [1] -0.098 | [2] -0.063 | [3] 0.079 | [4] -0.004 | [5] -0.034 | [6] -0.023 | [7] 0.081 | [8] 0.013 | [9] -0.038 | [10] 0.05

NOL7 (UniProt Q9UMY1)
inactive: [1] 0.284 | [2] -0.107 | [3] -0.016 | [4] 0.146 | [5] 0.183 | [6] -0.073 | [7] -0.257 | [8] -0.148 | [9] 0.154 | [10] -0.156

NOLC1 isoform 2 (UniProt Q14978)
UniProt Q14978, sequence (Q14978 whole entry, looked up): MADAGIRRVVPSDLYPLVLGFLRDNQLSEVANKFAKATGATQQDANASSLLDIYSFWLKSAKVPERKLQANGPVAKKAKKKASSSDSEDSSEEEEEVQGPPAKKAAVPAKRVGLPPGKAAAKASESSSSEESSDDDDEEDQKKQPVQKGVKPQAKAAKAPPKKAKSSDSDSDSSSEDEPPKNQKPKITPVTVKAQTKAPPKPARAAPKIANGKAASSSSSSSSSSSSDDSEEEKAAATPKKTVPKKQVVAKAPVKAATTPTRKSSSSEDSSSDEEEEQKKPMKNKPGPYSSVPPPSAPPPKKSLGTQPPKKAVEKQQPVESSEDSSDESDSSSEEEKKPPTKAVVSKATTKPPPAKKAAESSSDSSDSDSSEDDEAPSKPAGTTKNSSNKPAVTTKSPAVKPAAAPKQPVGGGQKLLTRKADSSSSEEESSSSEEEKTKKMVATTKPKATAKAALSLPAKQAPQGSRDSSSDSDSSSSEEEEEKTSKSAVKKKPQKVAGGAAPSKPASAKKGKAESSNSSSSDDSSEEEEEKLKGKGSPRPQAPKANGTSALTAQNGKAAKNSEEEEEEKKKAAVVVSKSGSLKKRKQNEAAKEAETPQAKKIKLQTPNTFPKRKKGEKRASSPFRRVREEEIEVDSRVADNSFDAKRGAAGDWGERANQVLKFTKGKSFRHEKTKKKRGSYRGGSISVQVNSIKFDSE
inactive: [1] 0.105 | [2] -0.031 | [3] 0.1 | [4] -0.1 | [5] 0.145 | [7] -0.013 | [8] 0.02 | [9] 0.027 | [10] -0.031
active: [6] -0.376

MRPL50 (UniProt Q8N5N7)
inactive: [1] -0.079 | [2] -0.035 | [3] 0.008 | [4] 0.114 | [5] 0.183 | [6] -0.064 | [7] 0.022 | [8] 0.117 | [9] -0.163 | [10] -0.039

MITD1 (UniProt Q8WV92)
inactive: [1] -0.217 | [2] -0.006 | [3] -0.065 | [4] -0.035 | [5] 0.006 | [6] -0.101 | [7] 0.01 | [8] 0.009 | [9] 0.098 | [10] -0.108

MMADHC (UniProt Q9H3L0)
inactive: [1] 0.038 | [2] 0.054 | [3] -0.068 | [4] -0.173 | [5] -0.155 | [6] 0.023 | [7] -0.138 | [8] -0.063 | [9] 0.024 | [10] -0.005

NRDC isoform 2 (UniProt O43847)
inactive: [1] 0.022 | [2] 0.072 | [3] -0.019 | [4] -0.023 | [5] -0.133 | [6] 0.011 | [7] -0.01 | [8] -0.044 | [9] -0.129 | [10] 0.088
